For orientation: inhibition means the percentage by which the read-out fell short of the control.

The whole screen tested about 350,000 compounds, of which about 450 (0.13%) were called active. No rule for the calls is given here. These entries were drawn from the full list. Entries with a potency or affinity are not part of this list.

This test can be described thus: inhibitors of VEEV TC-83 cytopathic effect, confirmation, Vero cells (AID 588727). The settings on record: VEEV TC-83 cytopathic effect inhibition, at 20 µM. (Damage to the host cells serves as the signal in cytopathic effect assays.)
Setting [1] is: stronger effect = higher value unless noted.
The mark [2] stands for this setting: measured here: 10K pilot screen inhibition, stronger effect = higher value.

`c1ccc(-n2ncc3c2ncn2nc(CSc4nc5ccccc5s4)nc32)cc1`: the inhibition entry under setting [1] was “inactive”.
As for `O=c1[nH]c(CSc2ncccn2)nc2c1cnn2-c1ccccc1`, the inhibition by setting is: (stronger effect = higher value) 5.59% (inactive); under setting [2], 3.44%.
`CCc1ccc(OCC(=O)Nc2nnc(-c3ccco3)s2)cc1`: under setting [1], the inhibition is 0.88% (inactive).
The same measure, in the same setting: in the case of `Cc1ccc(-n2ncc3c(NCc4ccccn4)ncnc32)c(C)c1` it was 1.72% (inactive); in that of `Cc1ccc(-n2ncc3c(NCc4cccnc4)ncnc32)c(C)c1`, 1.66% (inactive); in that of `Fc1ccc(-n2ncc3c(SCc4cccnc4)ncnc32)cc1`, 3.59% (inactive).
For the compound `CSc1ncnc2c1cnn2-c1ccc(C)cc1C`, under setting [1], the inhibition is 8.17% (inactive).
The same measure, in the same setting: the same measure for `COc1ccc(C(C(=O)NCC2CCCO2)N(Cc2ccc(F)cc2)C(=O)CNC(=O)c2ccco2)cc1OC` (configuration not stated): 1.15% (inactive); for `O=C1c2cccc3cc([N+](=O)[O-])cc(c23)C(=O)N1c1nncs1`: “inactive”.
The same measure, in the same setting: in the case of `Cc1cc(O)ccc1N1C(=O)c2cccc3cc([N+](=O)[O-])cc(c23)C1=O` it was “inactive”; in that of `Cc1ccc(C)c(OCc2cc(C(=O)N3CCN(c4ccccc4C)CC3C)no2)c1` (configuration not stated), 4.26% (inactive).
The same measure, in the same setting: the same measure for `Cc1cc(C(=O)N(Cc2nnc(-c3ccc(Cl)cc3)o2)C(C)C)c2ccccc2n1`: 8.49% (inactive); for `c1ccc(-c2nc(-c3ccccn3)no2)cc1`: “inactive”; for `c1ccc(-c2cnnc(-c3ccccn3)n2)cc1`: 2.25% (inactive).
For `CCCCn1c(N)c(N(CCC(C)C)C(=O)CSc2nnc3ccccn23)c(=O)[nH]c1=O`, the inhibition under setting [1] was 0.96% (inactive).
Same read-out and setting: the same measure for `COCCCNC(=O)/C=C/c1ccc(Cl)cc1`: “inactive”.
With `CN(C)CCCNC(=O)/C=C/c1ccc2c(c1)OCO2`, the inhibition (stronger effect = higher value) is 0.85% (inactive) and the inhibition under setting [2] is 1.09%.
Consider `Cc1cc(-c2nnc(CCC(=O)NC(C)c3ccc(F)cc3)o2)no1` (configuration not stated), for which the inhibition by setting is: (stronger effect = higher value) 0.09% (inactive); under setting [2], 1.8%.
In the case of `Nc1nnc(SCC(=O)OCC(=O)Nc2ccc(Br)cc2F)s1`, the inhibition under setting [1] is 1.19% (inactive).
Same read-out and setting: in the case of `COc1ccc(S(=O)(=O)N2CCOCC2)cc1C(=O)NCc1ccccc1CN1CCCC1` it was 0.08% (inactive); in that of `CCc1ccc(-c2nc(CSCC(=O)NCCCN3CCCC3=O)c(C)o2)cc1`, 3.51% (inactive).
The same measure, in the same setting: in the case of `CCCOc1ccccc1/C=C1\SC(N)=NC1=O` it was 2.5% (inactive); in that of `O=C1N=C(N2CCCCC2)S/C1=C\c1ccccc1F`, 0.16% (inactive).
For the compound `CCOC(=O)C1CCCN(c2oc(-c3ccc(OC)cc3)nc2C#N)C1` (configuration not stated), the inhibition under setting [1] was 2.16% (inactive).
`O=C(COC(=O)COc1ccccc1)NCCc1ccccc1`: the inhibition under setting [1] was 0.2% (inactive).
Still for that read-out and setting: the same measure for `CCC(=NC(C)c1ccccc1)c1c(O)[nH]c(=O)[nH]c1=O` (configuration not stated): 1.39% (inactive); for `C=CCSc1nc2ccccc2n1C(=O)/C=C/c1cc(OC)c(OC)c(OC)c1`: 2.65% (inactive).
Regarding `CCn1c(SCC(=O)N/N=C/c2ccc(OC)c(OC)c2)nc2ccccc21`, the inhibition by setting is: (stronger effect = higher value) 4.2% (inactive); under setting [2], 2.22%.
In the case of `CC(=O)N1CCC(N(CCCOC(C)C)S(=O)(=O)c2ccc([N+](=O)[O-])cc2)CC1`, the inhibition entry under setting [1] was “inactive”.
Same read-out and setting: in the case of `Cc1ccc(-c2nc(CSCC(=O)N3CCCC3)c(C)o2)cc1` it was “inactive”.
Still for that read-out and setting: the same measure for `Cc1oc(-c2ccccc2Cl)nc1CSCC(=O)O`: 1.08% (inactive); for `COc1ccc(NC(=O)c2cn(-c3ccccc3)nc2-c2ccncc2)cc1`: 8.65% (inactive); for `O=C(NC(=S)NCCO)c1cn(-c2ccccc2)nc1-c1ccccc1`: 1.03% (inactive).
As for `Cc1onc(-c2ccccc2)c1C(=O)NC(=S)NNC(=O)c1ccncc1`, the inhibition under setting [1] is 1.78% (inactive).
For the compound `CCN(CC)CCNC(=S)NC(=O)c1cn(-c2ccccc2)nc1-c1ccc(OC)cc1`, the inhibition entry under setting [1] was “inactive”.
Regarding `Cc1onc(-c2ccccc2)c1C(=O)Nc1sc2c(c1C#N)CCC2`, under setting [1], the inhibition was 2.67% [measured here: 10K pilot screen inhibition, stronger effect = higher value] and the call was inactive.
Turning to `Cc1ccc(NC(=O)Nc2nnc(-c3ccccc3F)s2)cc1`, the inhibition under setting [1] is 0.72% (inactive).
On the same count and under the same terms, in the case of `Cc1ccc(S(=O)(=O)N(C)c2ccc(C(=O)Nc3c(C)n(C)n(-c4ccccc4)c3=O)cc2)cc1` it was 2.04% (inactive).
For the compound `Cn1ncc(Br)c1C(=O)O`, the inhibition was 0.63% (inactive) (stronger effect = higher value) and 1.4% under setting [2].
As to `CCC1CSC(Nc2ccc(C(=O)/C=C/c3ccc(Br)cc3)cc2)=N1` (configuration not stated), the inhibition under setting [1] was 0.39% (inactive).
Still for that read-out and setting: in the case of `CCC1CSC(Nc2ccc(C(=O)/C=C/c3cccc(C)c3)cc2)=N1` (configuration not stated) it was 32.8% (inactive); in that of `CC1=C(C(=O)NC2CCCc3c2cnn3-c2cccc(C)c2C)OCCO1` (configuration not stated), 1.75% (inactive).
The same measure, in the same setting: the same measure for `Cc1cc(C(=O)NC2CCCc3c2cnn3-c2cccc(C)c2C)n(C)n1` (configuration not stated): “inactive”.
The same measure, in the same setting: the same measure for `O=C(NC1CCCc2c1cnn2-c1ccccc1F)c1ccncc1` (configuration not stated): “inactive”; for `O=C(NC1CCCc2c1cnn2-c1ccc(F)cc1F)c1ccccn1` (configuration not stated): “inactive”; for `COCCC(=O)NC1CCCc2c1cnn2-c1cccc(C)c1C` (configuration not stated): “inactive”.
For `COc1ccc(C(=O)NC2CCCc3c2cnn3-c2cc(F)cc(F)c2)c(OC)n1` (configuration not stated), the inhibition under setting [1] was 0.41% (inactive).
The same measure, in the same setting: the same measure for `O=C(CSc1nnc(Cc2ccccc2)c(=O)[nH]1)Nc1ccccc1`: 1.19% (inactive); for `CC1CCCC(=NNC(=O)C2COc3ccccc3O2)C1` (configuration not stated): 1.68% (inactive); for `C=CCNc1n[nH]c(=S)s1`: 0.53% (inactive).
`Cc1cc(/C=C(\C#N)C(=O)Nc2ccccc2)c(C)n1-c1cccnc1`: under setting [1], the inhibition was 4.21% (inactive).
Regarding `CCC(NC(=O)Cc1c(C)c2cc3c(cc2oc1=O)OC(C)(C)CC3)C(=O)O` (configuration not stated), under setting [1], the inhibition was 0.65% (inactive).
The same measure, in the same setting: the same measure for `C(=N\N1CCN(C(c2ccccc2)c2ccccc2)CC1)/c1ccc2c(c1)OCO2`: “inactive”; for `COC(=O)c1c(C)[nH]c(C(=O)C(C)OC(=O)c2c(C)noc2C)c1C` (configuration not stated): “inactive”.
Still for that read-out and setting: in the case of `O=C1N=C(N2CCOCC2)SC1=C1CCCCC1` it was 1.03% (inactive); in that of `Cc1oc(-c2ccc(Cl)cc2)nc1CN1CCC(C(=O)NCC2CCCO2)CC1` (configuration not stated), 0.22% (inactive).
Turning to `CCN(CCNC(=O)C1CCN(Cc2nc(-c3ccc(Cl)cc3)oc2C)CC1)c1ccccc1`, under setting [1], the inhibition result was “inactive”.
As to `Cc1oc(-c2ccc(Cl)cc2)nc1CN1CCC(C(=O)NCCCN2CCOCC2)CC1`, the inhibition under setting [1] was 2.07% (inactive).
With `Cc1cc(N2CCN(Cc3nc(-c4ccc(F)cc4)oc3C)CC2)cc(C)n1`, under setting [1], the inhibition is 0.13% (inactive).
On the same count and under the same terms, in the case of `Cc1cccc(N2CCN(Cc3nc(-c4cccc(Cl)c4)oc3C)CC2)n1` it was “inactive”.
Still for that read-out and setting: in the case of `Cc1ccccc1-c1nc(CN2CCC(C(=O)NCCCN3CCCC(C)C3)CC2)c(C)o1` (configuration not stated) it was 9.38% (inactive).

The record behind these values is PubChem BioAssay AID588727 (Southern Research Specialized Biocontainment Screening …, 2011).
